# Source: PubChem (National Center for Advancing Translational Sciences (NCATS))
# Compounds with a hit are over-represented: about 3.1% of the library has one in this group of screens.
# Nrf2 ARE act = Nrf2 pathway activation; AREc32 ARE-luciferase reporter (MCF7-derived line), luminescence, 24 h; Potency, µM (doses to about 46.1 µM), inactives show at the top dose activation, hits mostly activators; actives 0.31% (n = 410,000); note: potency is the fitted concentration of half-maximal effect; % of control where 0% means no effect; nearly all actives have a fitted effect of over 65% in size
#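 Steps: seed AREc32_Fluc cells (1000/well, 5% FBS OPTI-MEM); incubate overnight at 37 deg C; add 23 nL compound; incubate 24 hr; add Steady-Glo; hold 30 min RT; read luminescence.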
# ELG1 repair inh = blocks ELG1-dependent DNA repair in HEK293T cells | HEK293T ELG1-luciferase reporter, luminescence, 16 h; DNA damage induced by 5-fluorouridine | Potency, µM (series often up to 46.1 µM), without a hit: at the top dose activity change, negative = inhibition, usual class: inhibitors | AID 504467 | actives 2.3% (n = 330,000); note: potency is the fitted concentration of half-maximal effect; % is set by controls: 0 for no effect and ±100 for the full control effect; nearly all actives have a fitted effect of over 55% in size
#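 Overnight (16 hr) co-exposure of 2,000 cells/well to 5-fluorouridine and compound at 37 °C preceded detection. Luciferase was quantified via ONE-Glo luminescence; loss of signal denotes inhibition.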
# IL2 activator = activates IL-2 in a cell-based reporter assay. IL-2 activation reporter assay, cell-based qHTS; stimulated with anti-CD3/CD4/CD28 beads; in transgenic mouse T cells. actives 0.065% (n = 360,000). activation, % (series mostly up to about 46 µM). AID 652025; in the data active = activation above about 50%; inconclusive = mostly about 30% to 49%; note: 0% is about no effect
#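 Using fluorescent plate cytometry, EGFP and DsRed are detected in transgenic mouse T cells stimulated 18 h at 37 degrees C with antibody-coated beads after 60 min compound pretreatment.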
# BRCA1 expr up = activators of BRCA1 expression | MCF7-BRCA1-FFLuc reporter, luminescence, 48 h; response scale: scaled: vehicle 0%, 10 µM genistein 100% | AID 624202 | actives 1.1% (n = 380,000) | Potency, µM (top dose mostly 46.1 µM), for the others: at the top dose activation, most hits filed as activators; note: potency is the fitted concentration of half-maximal effect; nearly all actives have a fitted effect of over 80% in size
#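 48 h compound treatment of MCF7-BRCA1-FFLuc cells (phenol-red free MEM, 37 °C), then 15 min with luciferase substrate and luminescence imaging.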
# ELG1 FLuc counter = luciferase inhibition in cell-free luciferin readout for ELG1 hits; shares compounds with ELG1 repair inh; cell-free firefly luciferase luminescence counter-screen, ViewLux; Potency, µM (highest dose often 46.1 µM), without a hit: top-dose activity change, negative = inhibition, hits mostly inhibitors; actives 3% (n = 350); AID 624247; note: potency is the fitted concentration of half-maximal effect; % is set by controls: 0 for no effect and ±100 for the full control effect
# ELG1 Luc conf = human ELG1 repair inhibition, luciferase-tagged ELG1 confirmation; shares compounds with ELG1 repair inh; HEK293T ELG1-luciferase levels, luminescence; cells co-treated with 5-fluorouridine; Potency, µM (titrated, usually from 46.1 µM), inactives show at the top dose activity change, negative = inhibition, actives largely listed as inhibitors; actives 68% (n = 670); note: potency is the fitted concentration of half-maximal effect; % is set by controls: 0 for no effect and ±100 for the full control effect; nearly all actives have a fitted effect of over 55% in size
# ELG1 MMS Luc = inhibits ELG1-dependent repair under MMS stimulation in HEK293T cells | HEK293T luciferase-tagged ELG1 level, MMS stimulated | shares compounds with ELG1 repair inh | Potency, µM (top dose mostly 46.1 µM), for the others: top-dose activity change, negative = inhibition, usual class: inhibitors | actives 53% (n = 670); note: potency is the fitted concentration of half-maximal effect; % is set by controls: 0 for no effect and ±100 for the full control effect; nearly all actives have a fitted effect of over 60% in size
# ELG1 5-FU = confirmation of ELG1 repair inhibitors: viability with 5FU; 670 tested, under 10 active; Potency, µM (series often up to 46.1 µM), without a hit: at the top dose activity change, negative = viability loss, actives largely listed as cytotoxic; AID 624250; cell viability with 5-FU, ELG1-dependent repair; shares compounds with ELG1 repair inh;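 note: ELG1-luc HEK293T cells cotreated with 5-fluorouridine at 10 µM final; potency is the fitted concentration of half-maximal effect; viability measured 16 h after compound addition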
# ELG1 MMS cell = confirmation of ELG1 repair inhibitors: viability with MMS | AID 624251 | Potency, µM (doses to about 46.1 µM), inactives show top-dose activity change, negative = viability loss, most hits filed as cytotoxic | actives 33% (n = 670) | shares compounds with ELG1 repair inh | Cell viability with MMS, ELG1-dependent DNA repair;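 note: ELG1-luc HEK293T cells co-treated with 10 µM MMS; potency is the fitted concentration of half-maximal effect; viability read 16 h after compound addition; % is set by controls: 0 for no effect and ±100 for the full control effect; nearly all actives have a fitted effect of over 60% in size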
# Cell viab unstim = counter-screen for ELG1 repair inhibitors: unstimulated cell viability | shares compounds with ELG1 repair inh | cell viability counter-screen, unstimulated, luminescence | Potency, µM (doses to about 45.9 µM), inactives show top-dose activity change, negative = loss of viability, usual class: cytotoxic | actives 8% (n = 900) | AID 624252;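 note: potency is the fitted concentration of half-maximal effect; compound exposure lasted 16 hours before reading; % is set by controls: 0 for no effect and ±100 for the full control effect; nearly all actives have a fitted effect of over 55% in size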
# FLuc biochem = inhibits purified firefly luciferase, counter-screen for ELG1 hits; purified firefly luciferase, luminescence counter-screen; shares compounds with ELG1 repair inh; AID 624253; actives 10% (n = 350); Potency, µM (top dose mostly 57.5 µM), for inactives: at the top dose activity, negative = inhibition, most hits filed as inhibitors; note: potency is the fitted concentration of half-maximal effect; % is set by controls: 0 for no effect and ±100 for the full control effect
# The depositor's hits bear a star; ? = inconclusive; . = not tested or not shown; [ ] = remark or other dose. Unless noted, calls come from the whole dose curve; as a rule, active = well fitted curve in the direction sought with a large enough effect; inconclusive = small, poorly fitted or top-dose-only effect, or another doubt; inactive = no such curve, though single readings can be large; an effect the other way counts as inactive or inconclusive.
SMILES,Nrf2 ARE act,ELG1 repair inh,IL2 activator,BRCA1 expr up,ELG1 Luc conf,ELG1 MMS Luc,ELG1 5-FU,ELG1 MMS cell,Cell viab unstim,others
O=C1/C(=C/c2cccc([N+](=O)[O-])c2)CCc2ccccc21,?,-17%,0,-23%,.,.,.,.,.,
C1=CN2CC=Cc3cc(/C=C/c4ccnc5ccccc45)cc(c32)C1,.,.,.,-51%,.,.,.,.,.,
CN(C(=O)c1cc2c(=O)oc3ccccc3c2s1)c1ccc(F)cc1,0%,.,.,3%,.,.,.,.,.,
CCOC(=O)C1CCN(c2cc3c(cc2NC(=O)c2ccccc2Br)n(C)c(=O)n3C)CC1,0%,9.2µM*,1,7%,7.9µM*,?,?,7%,-1%,ELG1 FLuc counter=0%;FLuc biochem=0%
CCc1ccc(OCC(=O)Nc2ccc(S(=O)(=O)N3CCCC3)cc2)c(Br)c1,-1%,3%,0,4%,.,.,.,.,.,
Cc1ccccc1CN1C(=O)c2ccccc2Sc2ccc(C(=O)NC3CCCCC3)cc21,0%,.,.,.,.,.,.,.,.,
CCCCSc1nc2ccc(Nc3nc(N4CCOCC4)nc(N4CCOCC4)n3)cc2s1,-1%,16µM*,-1,21%,13µM*,?,?,0%,-10%,ELG1 FLuc counter=5%;FLuc biochem=-6%
O=C(c1cccc([N+](=O)[O-])c1)N1c2nc(-c3ccco3)nn2C2(CCCCC2)[C@@H]2CCCC[C@@H]21,5%,.,.,.,.,.,.,.,.,
CC1CCc2c(sc3nnn(CC(=O)Nc4ccccc4Cl)c(=O)c23)C1 (centres undefined),5%,.,.,.,.,.,.,.,.,
O=C(Cn1cnc2cc([N+](=O)[O-])ccc2c1=O)Nc1cccc(S(=O)(=O)N2CCOCC2)c1,3%,3.3µM*,1,-37%,?,28%,?,-11%,?,
C[C@@H](NC(=O)c1nc[nH]c1C(=O)NCCCCCNC(=O)OC(C)(C)C)c1ccccc1,4%,?,-3,0%,.,.,.,.,.,
CC(C)(C)OC(=O)C[C@@H]1C/C=C\C[C@@H](CC(=O)N[C@H](CO)Cc2ccccc2)C(=O)N2CCC[C@H]2COC1=O,-1%,2.9µM*,1,-4%,?,?,-2%,-7%,?,
Cc1ccc(NC(=O)CSc2nnc(-c3cccnc3)s2)cc1,-1%,14%,0,-13%,.,.,.,.,.,
CCOc1ccccc1/C=C/c1onc(C)c1S(=O)(=O)N1CCC(C(=O)N2CCCCCC2)CC1,4%,2.9µM*,-3,-48%,4µM*,?,?,-6%,-16%,
Cc1oc2ncnc(N3CCCCC3)c2c1C(=O)NCC1CCN(Cc2ccccc2F)CC1,0%,.,.,-1%,.,.,.,.,.,
COc1cc(OC)cc(-c2nc3nc(C)c(CCC(=O)Nc4ccc(F)cc4F)c(C)n3n2)c1,-1%,.,.,4%,.,.,.,.,.,
CCOC(=O)N1CCN(C(=O)c2cc(COc3ccc4ncccc4c3)on2)CC1,3%,9.2µM*,0,3%,20µM*,5.6µM*,0%,4.5µM*,14µM*,ELG1 FLuc counter=-5%;FLuc biochem=-3%
O=C(CSc1nnc(-c2ccc(F)cc2)o1)Nc1ccc(S(=O)(=O)N2CCCCCC2)cc1,0%,-3%,0,-21%,.,.,.,.,?,ELG1 FLuc counter=-5%;FLuc biochem=-7%
COc1ccc(/C=N/NC(=O)c2ccoc2C)cc1CN1CCN(c2ccc(F)cc2)CC1,11%,2.6µM*,-1,43%,2.5µM*,-10%,?,-1%,?,
COc1cccc(CNC(=O)C2CCCN(c3nn4c(=O)cc(C)nc4s3)C2)c1 (centres undefined),0%,?,-1,0%,.,.,.,.,8%,ELG1 FLuc counter=1%;FLuc biochem=6%
COc1ccc(Cn2c(O)c(C=Nc3ccccc3C(=O)O)c3ccccc3c2=O)cc1,0%,4.1µM*,4,0%,3.5µM*,2.5µM*,-14%,2.8µM*,?,
COc1cc2c(C(=O)Nc3ccccc3F)cn(C)c(=O)c2cc1OC,0%,5%,-2,8%,18µM*,3%,?,?,-1%,ELG1 FLuc counter=6%;FLuc biochem=4%
COc1ccc(-c2nn(-c3ccccc3)cc2/C=C/C(=O)N2CCOCC2)cc1OC,0%[9.22 µM],1.5µM*,-4,-11%,1.4µM*,-16%,?,-10%,?,
Cc1ccc2sc(N3CCN(C(=O)C4COc5ccccc5O4)CC3)nc2c1C (centres undefined),0%,.,.,2%,.,.,.,.,.,
Cc1nnc(N/N=C/c2c(O)n(-c3cccc(C(F)(F)F)c3)c(=O)c3ccccc23)[nH]c1=O,.,-4%,.,.,.,.,.,.,.,
Cc1cc(C(=O)CSc2nc(N)cc(=O)[nH]2)c(C)n1-c1ccc(OC(F)F)cc1,3%,?,-1,-57%,-6%,1.6µM*,-16%,1.6µM*,?,
Fc1cccc(Cc2c(-c3ccco3)nc3ccc(Br)cn23)c1,?,.,-1,-17%,.,.,.,.,.,
